The source of these data is PubChem BioAssay (Tox21).

SMILES strings stand for the structures. Unmarked numbers belong to inactive results. Entries that show only a call come without a potency. Calls of active or inactive are those of the source. Calls follow the shape of the dose curve; as a rule, active = well fitted activation curve with a large enough effect in the repeat runs; inconclusive = weak or mixed curves; inactive = flat fitted curve, though single readings scatter.
Potency is read from the fitted curve at half-maximal effect.

A short description of the assay: A CellTox Green Cytotoxicity Assay to monitor cytotoxicity in HEK293 cells - 0 hour (AID 1224869). Also: nearly all actives have a fitted effect of over 50% in size. The note with it: CellTox Green fluorescence; series mostly up to 76.8 µM. An excerpt: National Center for Advancing Translational Sciences [NCATS]
NIH Chemical Genomics Center [NCGC]
U.S. Environmental Protection Agency [EPA]
National Institutes of Environmental Health Sciences [NIEHS]
National Toxicology Program [NTP]
Cell-based models are critical for drug discovery. Determining the natural cytotoxic effects resulting from test compounds is an essential research activity. A CellTox Green Cytotoxicity Assay to monitor cytotoxicity in real time of continues cell culture during 40 hours of the compound treatment was used to screen Tox21 10K library compounds in Hek293 cells. CellTox Green Cytotoxicity Assay is a nonlytic, homogeneous, biofluorescent method to measure cytotoxicity in cell culture after experimental manipulation. The assay system uses a proprietary asymmetric cyanine dye that is excluded from viable cells but preferentially stains the dead cell's DNA. […] Viable cells produce no appreciable increases in fluorescence. Therefore, the fluorescence signal produced by the binding interaction with dead cell DNA is proportional to cytotoxicity.
The mixture of Hek293 cell suspension and reagents were dispensed at 600cells/6 ul/well in 1536-well tissue culture treated black solid bottom plates using a Multidrop dispenser. After the assay plates were incubated at a 37 C/5% CO2 incubator for 5 hours, 23 nL of compounds dissolved in DMSO, positive and negative controls was transferred to the assay plate by a pintool work station. The plates were incubated at 37 C for 40 hours. The fluorescence intensity were measured at 0h, 8h, 16h, 24h, 32h and 40h time points using ViewLux plate reader during compound treatment.
Take `N#Cc1c(-c2ccc(Cl)cc2)[nH]c(C(F)(F)F)c1Br`: the Potency result was “inactive”.

Take `CCOC(=O)CC(=O)CCl`: the Potency entry is “inactive”.

As for `Oc1ccc(I)cc1`, the Potency result is “inactive”.

`CC(c1ccc(O)cc1)c1ccc(O)cc1`: the Potency result was “inactive”.

Consider `C[C@@H]1CC[C@@]2(OC1)O[C@H]1[C@@H](O)[C@H]3[C@@H]4CC[C@H]5C[C@@H](O[C@@H]6O[C@H](CO)[C@H](O[C@@H]7O[C@H](CO)[C@@H](O)[C@H](O[C@@H]8OC[C@@H](O)[C@H](O)[C@H]8O)[C@H]7O[C@@H]7O[C@H](CO)[C@@H](O)[C@H](O[C@@H]8O[C@H](CO)[C@@H](O)[C@H](O)[C@H]8O)[C@H]7O)[C@H](O)[C@H]6O)[C@H](O)C[C@]5(C)[C@H]4CC[C@]3(C)[C@H]1[C@@H]2C`, for which the Potency entry is “inactive”.

For the molecule `[Cd+2].[Cl-].[Cl-]`, the Potency result was “inactive”.

`CCC(C)c1cc([N+](=O)[O-])cc([N+](=O)[O-])c1OC(=O)C=C(C)C` (stereo not given): the Potency result is “inactive”.

Regarding `Nc1c(Oc2ccccc2)cc(O)c2c1C(=O)c1ccccc1C2=O`, the Potency entry is “inactive”.

Regarding `CC(Cc1ccc(C(C)(C)C)cc1)CN1C[C@@H](C)O[C@@H](C)C1` (stereo not given in full), the Potency entry was “inactive”.

On to `COc1ccc(OC)c(C=O)c1`, for which the Potency result is “inactive”.

For the molecule `CC(C)Oc1cccc(NC(=O)c2ccccc2C(F)(F)F)c1`, the Potency is 43.6 µM (active).

For the molecule `CCCCCCCCCCCCCCCC[N+](C)(C)C`, the Potency entry is “inactive”.

Take `C[C@H]1CC[C@@H]2[C@@H](C)[C@H]3[C@H](C[C@H]4[C@@H]5CC=C6CC(O[C@@H]7O[C@H](CO)[C@H](O)[C@H](O[C@@H]8O[C@H](CO)[C@@H](O)[C@H](O)[C@H]8O)[C@H]7O[C@H]7O[C@@H](C)[C@H](O)[C@@H](O)[C@H]7O)CC[C@]6(C)[C@H]5CC[C@]34C)N2C1` (stereo not given in full): the Potency entry is “inactive”.

For `N#CCCO`, the Potency result was “inactive”.

Consider `O=S(=O)(c1ccc(Cl)cc1)c1ccc(Cl)cc1`, for which the Potency entry was “inactive”.

With `CCCCN(CCCC)C(=S)[S-].CCCCN(CCCC)C(=S)[S-].[Zn+2]`, the Potency result is “inactive”.

As for `C[CH2][Hg][N]1C(=O)C2C(C1=O)C1(Cl)C(Cl)=C(Cl)C2(Cl)C1(Cl)Cl` (stereo not given), the cytotoxicity is -0.189% [at 15.8 µM].

For `CCCCCCCCCC[N+](C)(C)CCCCCCCCCC`, the Potency entry is “inactive”.

In the case of `CC(=O)OC1(c2ccccc2)CCN(CCc2ccccc2)CC1`, the Potency entry was “inactive”.

Turning to `CC(=O)/C=C/c1ccc2c(c1)OCO2`, the Potency result is “inactive”.

Take `C[C@@H]1O[C@@H](O[C@@H]2C=C3CC[C@@H]4[C@H](CC[C@]5(C)[C@@H](c6ccc(=O)oc6)CC[C@]45O)[C@@]3(C)CC2)[C@H](O)[C@H](O)[C@H]1O`: the Potency entry is “inactive”.

Consider `N#Cc1ccccc1Cl`, for which the Potency result was “inactive”.

Consider `O=c1[nH]c2ccccc2n1C1CCN(CCCC(c2ccc(F)cc2)c2ccc(F)cc2)CC1`, for which the Potency result was “inactive”.

Turning to `Cl/C=C\CCl`, the Potency result is “inactive”.

Turning to `Clc1ccc(CCC(Cn2ccnc2)Sc2c(Cl)cccc2Cl)cc1` (stereo not given), the Potency result was “inactive”.

`CCN(CC)C(=S)[S-].CCN(CC)C(=S)[S-].[Zn+2]`: the Potency entry is “inactive”.

As to `CCS(=O)(=O)c1cccnc1S(=O)(=O)NC(=O)Nc1nc(OC)cc(OC)n1`, the Potency entry is “inactive”.

In the case of `CC(C)[C@H](C(=O)O[C@H](C#N)c1cccc(Oc2ccccc2)c1)c1ccc(Cl)cc1`, the Potency entry is “inactive”.

With `O=C1NCN(c2ccccc2)C12CCN(CC1COc3ccccc3O1)CC2` (stereo not given), the Potency result was “inactive”.

Regarding `CCOP(=S)(OCC)OC(Cl)C(Cl)(Cl)Cl` (stereo not given), the Potency entry was “inactive”.

Regarding `O=[N+]([O-])c1cc(C(F)(F)F)c(Cl)c([N+](=O)[O-])c1Cl`, the Potency result is “inactive”.

Turning to `N#Cc1ccccc1N`, the Potency entry was “inactive”.

In the case of `CCC(C)(C)C(=O)OC1=C(c2ccc(Cl)cc2Cl)C(=O)OC12CCCCC2`, the Potency result was “inactive”.

On to `CC(=[OH+])/C=C(/C)[O-].CC(=[OH+])/C=C(\C)[O-].CC(=[OH+])/C=C(\C)[O-].[Fe]`, for which the Potency result was “inactive”.

As to `S=C(SSC(=S)N1CCCCC1)N1CCCCC1`, the Potency entry was “inactive”.

As for `COP(=O)(OC)SCn1c(=O)oc2cc(Cl)cnc21`, the Potency result is “inactive”.

Regarding `CN(C)CCc1c[nH]c2ccc(O)cc12`, the Potency result is “inactive”.

With `CC1(C)CC/C(=C/c2ccc(Cl)cc2)C1(O)Cn1cncn1` (stereo not given), the Potency result is “inactive”.

Take `NNC(=O)c1ccccc1`: the Potency entry is “inactive”.

As to `CN(C)S(=O)(=O)N(SC(F)(Cl)Cl)c1ccccc1`, the Potency result was “inactive”.
